Assay outcomes deposited in PubChem by several laboratories.
In the library only some 3.9% were active in any assay of this set; here they are far more common.
aSyn 5UTR inh – 5' untranslated region of α-synuclein, MLPCN primary screen; alpha-synuclein 5'UTR reporter, inhibitor activity; inhibition, % (tested at 7.5 µM); hit rate 0.82% among 300,000; in the data active means inhibition above about 60%;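 further: H4 neuroglioblastoma cells stably carrying SNCA 5'UTR luciferase fusion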
TROY signal inh – TROY signaling inhibition; Q293 LMP1-TROYcd NF-kB luciferase reporter, 4 h; hit rate 0.98% among 360,000; inhibition, % at 10 µM; AID 1347056;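 active means compounds whose plate-normalised and pattern-corrected inhibition of the luciferase reporter signal at the single screening dose is 50% or more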
HSP90 inh – blocks HSP90-mediated luciferase refolding in reticulocyte lysate; hit rate 0.91% among 290,000; Rabbit reticulocyte lysate, luciferase refolding luminescence, 3 h; AID 1789; inhibition, % at 5.6 µM;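 active means inhibition above the screen-wide mean plus 3 SD, computed separately per campaign, cut at about 16% in these data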;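 further: inhibitors lower the luminescence because luciferase stays unfolded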
TRAIL sens C8 – caspase-8 TRAIL sensitization; inhibition (viability loss, TRAIL sensitization), % at 10 µM; AID 624354; hit rate 1% among 360,000; NB7+C8 cells + TRAIL, ATPlite viability luminescence;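 active means compounds causing at least 50% loss of cell viability in the single-dose screen, relative to plate controls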
TWEAK Fn14 block – TWEAK-Fn14 signaling inhibition; TWEAK-stimulated Fn14 reporter cells, luciferase luminescence, 8 h; inhibition, % at 10 µM; hit rate 2% among 360,000; AID 1159606; in the data active means inhibition above about 50%
HIF-2a inh – blocks HIF-2a reporter activity; inhibition, % at 18.8 µM; 786-0 RCC cells HIF-2a reporter, luciferase luminescence, overnight; hit rate 0.72% among 360,000;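 active means inhibition of the luminescence signal of 40% or more relative to plate controls, in a single-dose primary screen at 18.75 µM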
Each line names hits and unclear results; the compound was inactive in the other large screens.

CC[C@H](CO)Nc1nc(Nc2cccc(Cl)c2)c2ncn(C(C)C)c2n1	aSyn 5UTR inh inconclusive, TROY signal inh 61, TWEAK Fn14 block 71 (no result: HSP90 inh)
Cc1ccc(C(=O)Nc2ccc(S(=O)(=O)N3CCCC3)cc2)o1	none
COc1cccc(C(=O)Nc2nnc(SCC(=O)NC3CCCC3)s2)c1	TRAIL sens C8 57
Cc1ccc(C(=O)Nc2cccc(C(=O)N3CCOCC3)c2)cc1Cl	none
COc1ccc(C(C)(C)C)cc1NC(=O)C1CC(=O)N(C2CCCC2)C1 (configuration not stated)	none (no result: aSyn 5UTR inh, HSP90 inh)
COc1ccc(NS(=O)(=O)c2cc(C)ccc2NC(=O)c2cc(C)oc2C)cc1	aSyn 5UTR inh 103
O=C(Nc1ccc(Br)cc1)c1cccc(-n2cnnn2)c1	none
O=C(Nc1cccc2c(=O)[nH][nH]c(=O)c12)c1ccc([N+](=O)[O-])cc1	none (no result: aSyn 5UTR inh, HSP90 inh)
CC(C)c1nc2sc3c(NCc4ccccc4)ncnc3c2c2c1COC(C)(C)C2	none
CCOC(=O)c1ccc(N2C(=O)CC(Sc3nnc(C)s3)C2=O)cc1 (configuration not stated)	TWEAK Fn14 block 68.6 (no result: TROY signal inh)
C#Cc1cccc(Nc2nc(NC(C)C)nc3ccsc23)c1	TWEAK Fn14 block 53 (no result: aSyn 5UTR inh, HSP90 inh)
O=c1oc2c(O)cccc2cc1-c1nc2ccccc2[nH]1	TRAIL sens C8 69
CN(C)c1cccc(C(=O)NNC(=O)NC2CCCCC2)c1	none
CC(NC(=O)COC(=O)c1cc(NS(=O)(=O)c2ccc(Cl)c([N+](=O)[O-])c2)ccc1O)C1CC2CCC1C2 (configuration not stated)	HIF-2a inh 84
COc1ccccc1-c1cccc(-c2nc(C(=O)N3CCCCC3)cc3c2[C@@H](CCO)N(S(=O)C(C)(C)C)C3)c1 (some centres not stated)	none (no result: aSyn 5UTR inh, HSP90 inh)
CCOc1ncccc1C(=O)Nc1ccc(OC)c(S(=O)(=O)N2CCCCC2)c1	none
CCN(CC)c1ccc(C2NC(=O)c3ccccc3N2)cc1 (configuration not stated)	TROY signal inh 77, TRAIL sens C8 92, TWEAK Fn14 block 95 (no result: aSyn 5UTR inh, HSP90 inh)
Cc1ccc(S(=O)(=O)N2CC3C(=O)C[C@@H](c4ccccc4)N(S(=O)(=O)c4ccccc4Cl)C3CC2c2ccccc2)cc1 (some centres not stated)	none (no result: aSyn 5UTR inh, TROY signal inh, HSP90 inh, TWEAK Fn14 block)
Cc1ccccc1-c1cnc(C(O)c2ccc(F)cc2C)[nH]1 (configuration not stated)	none (no result: aSyn 5UTR inh, HSP90 inh)
CC(=O)C1=NN(c2ccccc2)C(c2ccc3c(c2)OCO3)N1c1ccc(N2CCOCC2)cc1 (configuration not stated)	none
COc1cc(C(=O)N2CCCCC2c2cc(C(=O)NCc3cccnc3)no2)cc(OC)c1C (configuration not stated)	none (no result: aSyn 5UTR inh, HSP90 inh)
O=C(Nc1c(Cl)cc2c(c1Cl)Cc1cc([N+](=O)[O-])ccc1-2)C(Cl)Cl	TRAIL sens C8 86 (no result: aSyn 5UTR inh, HSP90 inh)
CC(C)c1cc(Cn2c3ccccc3c(=O)n2C(C)Cn2cc(C3=CCCCC3)nn2)on1 (configuration not stated)	none (no result: aSyn 5UTR inh, TROY signal inh, HSP90 inh, TWEAK Fn14 block)
CNC(=O)OCc1nc(SSC(C)(C)C)n(C)c1COC(=O)NC	TWEAK Fn14 block 88.9 (no result: aSyn 5UTR inh, HSP90 inh)
COC1=CC(=O)c2nc(Cl)ccc2C1=O	TRAIL sens C8 95, TWEAK Fn14 block 94, HIF-2a inh 90 (no result: aSyn 5UTR inh, HSP90 inh)
O=C(/C=C/c1ccccc1)C1C(=O)c2ccccc2C1=O	TRAIL sens C8 87
CCOC(=O)N1CCN(C(=O)c2ccc(Cn3c(=S)[nH]c4ccc(Br)cc4c3=O)cc2)CC1	TROY signal inh 59.2, TRAIL sens C8 52.8, TWEAK Fn14 block 57.0
Cc1ccc(S(=O)(=O)N2C3CCCCC3O[C@H]2CC(=O)OCc2ccccc2)cc1 (some centres not stated)	none (no result: aSyn 5UTR inh, TROY signal inh, HSP90 inh, TWEAK Fn14 block)
CCn1nnc(NC(=O)c2ccc(C(C)(C)C)cc2)n1	TRAIL sens C8 78
O=[N+]([O-])c1cc(S(=O)(=O)NCCN2CCOCC2)ccc1Sc1nnnn1-c1ccccc1	TWEAK Fn14 block 89
C=C(C)CN(CC)C(=O)Cn1cnc2c(oc3ccccc32)c1=O	TROY signal inh 54
CC(=O)Nc1cncc(-c2ccccc2F)n1	none (no result: aSyn 5UTR inh, HSP90 inh)
O=C1NC[C@@H](CCCCN2C[C@H](Cc3ccc(O)cc3)N(CC3CCCCC3)C(=O)C2=O)N(CCc2ccccc2)C1=O	none (no result: aSyn 5UTR inh, HSP90 inh)
O=C1NC(c2ccc(Br)cc2)Nc2ccccc21 (configuration not stated)	none
CCCCCNC(=O)C(c1ccc(C(F)(F)F)cc1)n1c(=O)c(-c2ccco2)nc2ccccc21 (configuration not stated)	none (no result: aSyn 5UTR inh, TROY signal inh, HSP90 inh, TWEAK Fn14 block)
COC(=O)C1CC2=C(CCC2=O)N(c2ccccc2)C1=O (configuration not stated)	none (no result: aSyn 5UTR inh, HSP90 inh)
CC[n+]1ccccc1/C=C/c1ccc(N(C)C)cc1	none
Cc1cc2nn(-c3ccccc3)nc2cc1NC(=O)c1cccs1	none
Cc1occc1C(=O)O/N=C(\N)c1ccc(Cl)cc1	TRAIL sens C8 87
O=C(Nc1ccc(Cl)c([N+](=O)[O-])c1)C(Sc1ccccc1)c1ccccc1 (configuration not stated)	TROY signal inh 55, TWEAK Fn14 block 94
c1cncc(-c2nc3cc4ccccc4cc3[nH]2)c1	TRAIL sens C8 66.3
COc1ccc(C([O-])=Nc2ccc[n+](-c3nc4ccccc4nc3NS(=O)(=O)c3ccccc3)c2)cc1	aSyn 5UTR inh 84 (no result: TROY signal inh, TRAIL sens C8, TWEAK Fn14 block, HIF-2a inh)
CC[n+]1ccc(/C=C/c2ccc(N(C)C)cc2)c2ccccc21	TRAIL sens C8 51 (no result: aSyn 5UTR inh)
COc1ccc(-c2oc3ncnc(NCCCN4CCOCC4)c3c2-c2ccc(OC)cc2)cc1	none
O=C(Nc1ccc(F)c(Cl)c1)c1cc(C2CCCCN2C(=O)CCc2ccccc2)on1 (configuration not stated)	none (no result: aSyn 5UTR inh, HSP90 inh)
O=C1CC(NNc2nc3ccccc3s2)C(=O)N1c1ccccc1 (configuration not stated)	TROY signal inh 61.0
COCCNC(=O)C1(C)CCN(C(=O)c2cc(C)nn2C(C)(C)C)C1 (configuration not stated)	none (no result: aSyn 5UTR inh, HSP90 inh)
C[C@@H](c1ccccc1)N1C[C@H](COCc2ccccc2)Oc2cc(N3CC[C@H](N(C)C)C3)ccc2S1(=O)=O	none (no result: aSyn 5UTR inh, HSP90 inh)
O=C(c1ccc(N2C(=O)c3ccccc3C2=O)cc1)N1CCN(S(=O)(=O)c2ccccc2F)CC1	none (no result: aSyn 5UTR inh, HSP90 inh)
CCc1nc2c(cnn2-c2ccc(F)cc2)c(=O)n1-c1ccc(N2CCC(C)CC2)cc1	TWEAK Fn14 block 65
Cc1ccc(NC(=O)c2cc3c(s2)CCCC3)cc1S(=O)(=O)Nc1ccccc1Cl	TWEAK Fn14 block 78.5
COc1cccc2cc(-c3nnc(-c4ccccc4)o3)c(=O)oc12	TROY signal inh 70, TWEAK Fn14 block 73
O=S(=O)(Nc1nc2ccccc2nc1-[n+]1cccc(N=C([O-])c2ccccc2Cl)c1)c1ccccc1	none (no result: TROY signal inh, TRAIL sens C8, TWEAK Fn14 block, HIF-2a inh)
CCC(C)c1ccc(S(=O)(=O)N2CCN(C(C)C(=O)NC3CCCC3)CC2)cc1 (configuration not stated)	TWEAK Fn14 block 86.8 (no result: aSyn 5UTR inh, HSP90 inh)
Cc1ccccc1NC(=O)Cc1nc(COC(=O)c2ccc(NC(N)=O)cc2)cs1	none (no result: aSyn 5UTR inh, HSP90 inh)
CCCc1[nH]nc2c1C(c1cn[nH]c1-c1ccc(F)cc1)C(C#N)=C(N)O2 (configuration not stated)	TWEAK Fn14 block 54
Cc1c(C(=O)O/N=C(\N)c2ccccn2)cccc1[N+](=O)[O-]	TRAIL sens C8 74.9, TWEAK Fn14 block 67.0
C=CCN(CC=C)Cc1cc(=O)oc2ccccc12	none (no result: aSyn 5UTR inh, HSP90 inh)
O=C(NCc1cccc(Cl)c1)c1ccc(S(=O)(=O)Nc2cccc(C(F)(F)F)c2)cc1	TROY signal inh 55
Cc1ccccc1Nc1nc(N)nc(CSc2nc3ccccc3s2)n1	none
COc1ccc(OC)c(NC(=O)C2(C)CCN2C(=O)Cc2ccc(Cl)cc2Cl)c1 (configuration not stated)	TWEAK Fn14 block 65 (no result: aSyn 5UTR inh, HSP90 inh)
CCN(CC)c1ccc(N=Cc2ccc(N(CC)CC)cc2O)cc1	none
